Test results from PubChem BioAssay (NCATS).
Results filed as inconclusive are left out. Activity calls are given as the source filed them. Calls follow the shape of the dose curve; as a rule, active = well fitted inhibition curve with a large enough effect; inconclusive = small, poorly fitted or top-dose-only effect; inactive = no such curve, though single readings can be large or run the other way.

Assay: Primary qHTS for small molecule stabilizers of the endoplasmic reticulum resident proteome: Secreted ER Calcium Modulated Protein (SERCaMP) assay (AID 1508630)
Conditions: SH-SY5Y GLuc-SERCaMP (Gaussia luciferase released on ER calcium loss) secretion, thapsigargin, luminescence; series mostly up to 38.4 µM; activity change, negative = inhibition: at the top concentration
In short: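 The SH-SY5Y reporter protocol was run at 3 concentrations up to 38.3 uM (primary) or 11 concentrations (follow-up): 16 h compound, 100 nM thapsigargin for 4 h, then extracellular luciferase luminescence.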
% is scaled to controls: 0 for no effect and ±100 for the full control effect.

Structure (SMILES)	activity change, negative = inhibition	Potency
C=C1C(=C/C=C2\CCC[C@]3(C)[C@@H]([C@H](C)/C=C/[C@@H](O)C4CC4)CC[C@@H]23)C[C@@H](O)C[C@@H]1O	-2.92% (inactive)	
CCN(CC)CCNC(=O)COc1ccc(Cl)cc1	-3.31% (inactive)	
COC(=O)CCc1ccc(OCC(O)CNC(C)C)cc1 (stereo not drawn)	39.7% (inactive)	
CC(=O)O[C@]1(C(C)=O)CC[C@H]2[C@@H]3C[C@H](C)C4=CC(=O)CC[C@]4(C)[C@H]3CC[C@@]21C	-10% (inactive)	
CC1(C)OC[C@@H](COC(=O)CCc2ccc(OC[C@@H](O)CNCCNC(=O)N3CCOCC3)cc2)O1	-19.9% (inactive)	
COc1ccc(CCN2CCC(Nc3nc4ccccc4n3Cc3ccc(F)cc3)CC2)cc1	318% (inactive)	
CC1(C)O[C@@H]2C[C@H]3[C@@H]4C[C@H](F)C5=CC(=O)C=C[C@]5(C)[C@H]4[C@@H](O)C[C@]3(C)[C@]2(C(=O)CO)O1	39% (inactive)	
COc1cc2c(cc1OC)[C@@H]1CC(=O)[C@@H](CC(C)C)CN1CC2		inactive
C[C@@H]1C[C@H]2[C@@H]3C[C@H](F)C4=CC(=O)C(Cl)=C[C@]4(C)[C@@]3(F)[C@@H](O)C[C@]2(C)[C@@]1(O)C(=O)CO	26.4% (inactive)	
OC[C@@H](O)[C@@H](O[C@@H]1O[C@H](CO)[C@H](O)[C@H](O)[C@H]1O)[C@H](O)[C@@H](O)CO	-18.7% (inactive)	
Cc1ccnc(NS(=O)(=O)c2ccc(N)cc2)n1	-10.5% (inactive)	
O=C(COc1ccc(Cl)cc1)N1CCN(Cc2ccc3c(c2)OCO3)CC1	-27% (inactive)	
CC(=O)N/N=C/c1ccc([N+](=O)[O-])o1	-16.1% (inactive)	
C/C=C/c1ccc(OC)cc1	-9.38% (inactive)	
CC(=O)Oc1ccc2c(c1)CC[C@@H]1[C@@H]2CC[C@]2(C)[C@@H](O)CC[C@@H]12	5.62% (inactive)	
OC[C@H]1O[C@@H](n2cnc3c(=S)nc[nH]c32)[C@H](O)[C@@H]1O	231% (inactive)	
COc1ccc(/C=C/C(=O)c2ccc(OC)cc2OC)cc1	-29.4% (inactive)	

Structure (SMILES)	activity change, negative = inhibition	Potency
Nc1ccn([C@@H]2O[C@H](CO)[C@@H](O)C2(F)F)c(=O)n1	-0.431% (inactive)	
CCCCCCCCCCOCC(O)CN (stereo not drawn)	25.2% (inactive)	
C[C@]12CC[C@H]3[C@@H](CCC4=CC(=O)CC[C@@]43C)[C@@H]1CC[C@@H]2C(=O)CO	3.21% (inactive)	
CC(O)C(=O)O (stereo not drawn)	-3.31% (inactive)	
C[C@H](CCC(=O)O)[C@H]1CC[C@H]2[C@@H]3C(=O)C[C@@H]4CC(=O)CC[C@]4(C)[C@H]3CC(=O)[C@]12C	-21.8% (inactive)	
CCOc1ccc(NC(=O)CC(C)O)cc1 (stereo not drawn)	-9.88% (inactive)	
CCCCCC=CCC=CCCCCCCCC(=O)OCC	-28.7% (inactive)	
COc1ccc(C2C(=O)c3ccccc3C2=O)cc1	-14.6% (inactive)	
CCCCCCCCCCCCCCCC[N+](C)(C)CC	-5.3% (inactive)	
Oc1cc(O)c2c(c1)O[C@H](c1ccc(O)c(O)c1)[C@H](O)C2	-28.4% (inactive)	
NC(=O)C(=O)N/N=C/c1ccc([N+](=O)[O-])o1	-13.6% (inactive)	
C[C@]12C=CC(=O)C=C1CC[C@@H]1[C@@H]2[C@@H](O)C[C@@]2(C)[C@H]1CC[C@]2(O)C(=O)CO	27.4% (inactive)	
CC(=O)OCC(=O)[C@@]1(O)[C@H](C)C[C@H]2[C@@H]3CCC4=CC(=O)C=C[C@]4(C)[C@@]3(F)[C@@H](O)C[C@@]21C	-21.2% (inactive)	
CCN(CC)C(=O)N1CCN(C)CC1	-26.6% (inactive)	
CCn1cc(C(=O)O)c(=O)c2cnc(N3CCCC3)nc21	-14.1% [at 7.35 µM] (inactive)	
O=C(OCC(O)CO)c1ccccc1Nc1ccnc2cc(Cl)ccc12 (stereo not drawn)	-26.2% (inactive)	
